From PubChem BioAssay
Hits are enriched below; roughly 17% of the tested compounds scored in any of these assays.
DT40 TDP1 CPT = DT40-hTDP1 cell growth loss with CPT | actives 12% (n = 420,000) | AID 686979 | chicken DT40 Tdp1-/-;hTDP1 cells + 20 nM CPT, ATP luminescence, 48 h | Potency, µM (top dose mostly 46.2 µM), for inactives: at the top dose activity change, negative = growth inhibition, actives largely listed as inhibitors; further: on the % scale 0 is the no-effect control and ±100 the full control effect; nearly all actives have a fitted effect of over 55% in size
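Cell growth measured by CellTiter-Glo luminescence after a minimum 48 h, 37 C compound exposure with 20 nM CPT in Tdp1-knockout DT40 cells stably expressing hTDP1, seeded 400/well; qHTS titration format.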
HepG2 viability = counter-screen for TGF-b inhibitors: cytotoxicity in HepG2 cells; HepG2 CAGA-GFP viability, ATP luminescence, 18 h; Potency, µM (doses to about 46.1 µM), without a hit: top-dose activity change, negative = cytotoxicity, hits mostly cytotoxic; actives 0.76% (n = 410,000)
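HepG2 CAGA-GFP cells (1000/well, DMEM with 1% FBS) received compound, then TGF-beta at 500 pg/mL final, and were incubated 18 hours at 37 degrees C. Viability was read by CellTiter-Glo luminescence. Media-only wells were set as complete cell-killing and DMSO as no toxicity.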
HT1080 IDH1KD tx = toxicity to HT-1080 IDH1 knockdown cells (counter line); HT-1080 IDH1 knockdown viability, ATP luminescence, 48 h; Potency, µM (top dose mostly 46.1 µM), inactives show at the top dose activity, negative = toxicity, most hits filed as cytotoxic; actives 2% (n = 360,000); AID 686971;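 further: 0% = DMSO wells and -100% = cell-free medium wells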
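IDH1KD HT-1080 cells, 750/well, RPMI + 5% FBS; compound pinned after 2 h settling; 48 h, 37 °C; CellTiter-Glo luminescence; % activity normalised to DMSO and no-cell wells; curves fitted, classed by r2 and efficacy.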
TDP1 cell noCPT = qHTS for Inhibitors of human tyrosyl-DNA phosphodiesterase 1 (TDP1): qHTS in cells in absence of CPT; DT40 Tdp1-/- hTDP1 cells, no CPT, ATP luminescence, 48 h; Potency, µM (titrated, usually from 46.2 µM), for the others: top-dose activity change, negative = growth inhibition, usual class: inhibitors; actives 15% (n = 420,000); AID 686978, 2013; further: on the % scale 0 is the no-effect control and ±100 the full control effect; nearly all actives have a fitted effect of over 55% in size
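Camptothecin absent (DMSO only). Human TDP1-complemented DT40 knockout cells, 400 cells/well, 37 °C for minimum 48 hr; ATP measured via CellTiter-Glo, 30 min dark incubation, luminescence.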
HT1080NT lethal = kills 2HG-producing HT-1080-NT fibrosarcoma cells | actives 1.6% (n = 360,000) | HT-1080-NT fibrosarcoma viability, CellTiter-Glo ATP luminescence, 48 h | AID 686970 | Potency, µM (doses to about 46.1 µM), without a hit: at the highest dose activity, negative = less viability, most hits filed as cytotoxic;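 further: NT is the 2HG producing partner of a matched IDH1 knockdown line; 0% = DMSO-treated cells and -100% = media-only wells without cells; nearly all actives have a fitted effect of over 55% in size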
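Fibrosarcoma NT cells, 750 per well in 5% FBS RPMI, were exposed to compound for 48 hours. Viability: CellTiter-Glo luminescence.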
TGFb inhibitor = inhibitors of TGF-b signaling. HepG2 CAGA-GFP TGF-b/SMAD3 reporter, GFP fluorescence, 18 h; TGF-beta stimulated, 500 pg/mL final. Potency, µM (highest dose often 46.1 µM), without a hit: at the top dose activity, negative = inhibition, usual class: inhibitors. actives 1.2% (n = 410,000). AID 588855; further: on the % scale 0 is the no-effect control and ±100 the full control effect; nearly all actives have a fitted effect of over 65% in size
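Inhibition was scored as loss of TGF-beta-induced (500 pg/mL final, 18 hours, 37 degrees C) GFP in HEPG2 cells carrying a CAGA-GFP reporter, in DMEM with 1% FBS. Well GFP was summed per cell; Activity was normalised to unstimulated and stimulated DMSO wells, then concentration-response fitting.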
The depositor's hits bear a star; ? = inconclusive; / = no result shown. The call rests on the fitted dose curve; in most records, active means well fitted curve in the direction sought with a large enough effect; inconclusive means small, poorly fitted or top-dose-only effect, or another doubt; inactive means no such curve, though single readings can be large; an effect the other way counts as inactive or inconclusive. Potency means the concentration at half of the fitted maximal effect.

SMILES	DT40 TDP1 CPT	HepG2 viability	HT1080 IDH1KD tx	TDP1 cell noCPT	HT1080NT lethal	TGFb inhibitor
CC(=O)OC1N=C(c2ccccc2Cl)c2cc(Br)ccc2N(C)C1=O (configuration not stated)	-11%	16%	-1%	?	-2%	-5%
C=CCn1c(O)c(C(C)=NC(C)c2ccccc2)c(=O)[nH]c1=O (configuration not stated)	?	9%	4%	16µM*	0%	34%
O=[N+]([O-])c1ccc(S(=O)(=O)NCC(c2ccco2)N2CCc3ccccc3C2)cc1 (configuration not stated)	-21%	0%	0%	?	-1%	?
O=C(CSc1nc2ccccc2c(=O)n1-c1ccc(Cl)c(Cl)c1)Nc1ccc2c(c1)CCC2	?	-4%	7%	?	9%	?
CC(Nc1cc(C)cc(C)c1)=[N+](C)CCNS(=O)(=O)c1ccc(Cl)cc1	13µM*	-16%	-12%	-19%	-1%	0%
COc1ccc(-c2cc(C(F)(F)F)n3nc(C(=O)N4CCC5(CC4)OCCO5)cc3n2)cc1OC	-23%	-23%	-8%	21µM*	-6%	-7%
S=C(SSC(=S)N1CCCCC1)N1CCCCC1	0.75µM*	/	/	0.94µM*	/	/
CC(C)OC(=O)c1c(N)n(Cc2ccco2)c2nc3ccccc3nc12	?	9%	1%	?	-2%	21%
CN1CCC(N(C)c2ccc(C(N)=O)cc2[N+](=O)[O-])CC1	8%	-1%	15%	-22%	2%	-17%
O=C(CCCN1CCC2(CC1)C(=O)N(Cc1cccc(F)c1)CN2c1ccccc1)c1ccc(F)cc1	30µM*	/	/	15µM*	/	/
Cc1nc2cc(OC(=O)N(C)Cc3cccc(-c4ccncc4)c3)ccc2s1	?	/	?	18µM*	?	/
O=C(Cn1c(=O)oc2cc(S(=O)(=O)N3CCCC3)ccc21)N1CCCC1	6%	-5%	0%	-3%	-17%	-3%
CN1C(=O)C(=Cc2sc(=O)n(-c3ccccc3)c2N(C)C)C(=O)N(C)C1=O	16µM*	-2%	?	?	?	5%
O=C1NC(=O)C(=Cc2ccc(N3CCOCC3)cc2)C(=O)N1	-12%	10%	5%	-21%	17%	-17%
Cc1cccc(NC(=O)Oc2ccc(Cl)c3cccnc23)c1	12µM*	2.8µM*	-9%	5.2µM*	-5%	?
NC(Cc1ccc(Cl)cc1)c1csc(Nc2ncccn2)n1 (configuration not stated)	3.7µM*	-43%	5.8µM*	4.1µM*	18µM*	?
CCOC(=O)c1ccc(NC(=O)CCNS(=O)(=O)c2ccc3c(c2)oc(=O)n3C)cc1	-13%	-67%	19%	-5%	11%	?
CC(C)(O)C(=O)Nc1ccc([N+](=O)[O-])c(C(F)(F)F)c1	?	-13%	-6%	15µM*	13%	1%
O=C1NC(=O)N(CCc2ccc(F)cc2)C(=O)/C1=C\C=C\c1ccccc1	2.3µM*	-1%	19%	3.7µM*	14%	-22%
Cc1ccc(O)c(C(CCN(C(C)C)C(C)C)c2ccccc2)c1 (configuration not stated)	-10%	/	/	-17%	/	/
COC(=O)C1=C(c2cccc(OCc3ccccc3)c2)C[C@@H]2CC[C@H]1N2C(=O)NCCOc1ccccc1	?	10%	-12%	21µM*	-7%	?
Nc1ccc(S(=O)(=O)NCc2ccccc2)cc1	-17%	/	/	?	/	/
CN(c1ccc(OCC(=O)N2CCN(C/C=C/c3ccccc3)CC2)cc1)S(=O)(=O)c1cccs1	13µM*	-26%	-23%	5.8µM*	-26%	-22%
CN1CCN(Cc2ccccc2Sc2ccccc2)CC1	?	-3%	-1%	?	-5%	4%
CCOC(=O)[C@]12Cc3cc(OC)ccc3[C@H]1N(CC(=O)OC)C(=O)c1ccccc12	-17%	/	5%	-29%	5%	/
SMILES	DT40 TDP1 CPT	HepG2 viability	HT1080 IDH1KD tx	TDP1 cell noCPT	HT1080NT lethal	TGFb inhibitor
NC(=O)CSP(=O)(c1ccccc1)c1ccccc1	-23%	-2%	-21%	-23%	-8%	30%
Cc1cc(C)c(C(=O)CSc2n[nH]c(=O)n2C2CC2)cc1C	11µM*	-26%	32µM*	20µM*	-16%	-17%
COc1ccc(OC(=O)N2C/C(=C/c3ccccc3)C(=O)/C(=C\c3ccccc3)C2)cc1	1.2µM*	-5%	8.2µM*	1.5µM*	10µM*	?
Cn1c(=O)oc2cc(NC(=O)CCl)ccc21	13µM*	-73%	?	23µM*	?	?
Nc1cc(SCc2ccc(Cl)cc2Cl)ncn1	-7%	2%	-17%	?	-19%	9%
COc1cccc(C2C([N+](=O)[O-])=C(N)Oc3c2c(=O)oc2ccccc32)c1 (configuration not stated)	-9%	-13%	11%	-11%	8%	-2%
CN(C)CC(C(=O)Cc1ccccc1)c1ccccc1 (configuration not stated)	0.92µM*	-102%	8.2µM*	0.65µM*	16µM*	?
CCc1cccc(NC(=O)Cn2c(=O)oc3cc(S(=O)(=O)N4CCOCC4)ccc32)c1	23µM*	-12%	0%	15µM*	5%	-21%
CCN(CC)C(=O)N[C@@H]1C=C2c3cccc4[nH]cc(c34)C[C@@H]2N(C)C1	21µM*	/	/	9.4µM*	/	/
